Measurements from ChEMBL document CHEMBL3988442, “University of Dundee, Small-Polar-MMV Screening Library” (2021).
For some assays here: Potency and affinity values are given separately.

Key:
Parameters in all cases: scale not given: direction of the effect not stated beside the values
[1] = biological target: Protein translocase subunit SecA (Escherichia coli (strain K12)) (UniProt P10408); experiment: Assay to Identify E. coli SecA ATPase Inhibitors; type: functional; conditions: 30 µM
[2] = biological target: T1, Ubiquitin-activating enzyme e1, putative (Leishmania donovani (strain BPK282A1)) (UniProt E9BSI1); experiment: Leishmania donovani Ubiquitin Activating Enzyme (LdE1); type: functional; conditions: 30 µM
T1 sequence (whole entry): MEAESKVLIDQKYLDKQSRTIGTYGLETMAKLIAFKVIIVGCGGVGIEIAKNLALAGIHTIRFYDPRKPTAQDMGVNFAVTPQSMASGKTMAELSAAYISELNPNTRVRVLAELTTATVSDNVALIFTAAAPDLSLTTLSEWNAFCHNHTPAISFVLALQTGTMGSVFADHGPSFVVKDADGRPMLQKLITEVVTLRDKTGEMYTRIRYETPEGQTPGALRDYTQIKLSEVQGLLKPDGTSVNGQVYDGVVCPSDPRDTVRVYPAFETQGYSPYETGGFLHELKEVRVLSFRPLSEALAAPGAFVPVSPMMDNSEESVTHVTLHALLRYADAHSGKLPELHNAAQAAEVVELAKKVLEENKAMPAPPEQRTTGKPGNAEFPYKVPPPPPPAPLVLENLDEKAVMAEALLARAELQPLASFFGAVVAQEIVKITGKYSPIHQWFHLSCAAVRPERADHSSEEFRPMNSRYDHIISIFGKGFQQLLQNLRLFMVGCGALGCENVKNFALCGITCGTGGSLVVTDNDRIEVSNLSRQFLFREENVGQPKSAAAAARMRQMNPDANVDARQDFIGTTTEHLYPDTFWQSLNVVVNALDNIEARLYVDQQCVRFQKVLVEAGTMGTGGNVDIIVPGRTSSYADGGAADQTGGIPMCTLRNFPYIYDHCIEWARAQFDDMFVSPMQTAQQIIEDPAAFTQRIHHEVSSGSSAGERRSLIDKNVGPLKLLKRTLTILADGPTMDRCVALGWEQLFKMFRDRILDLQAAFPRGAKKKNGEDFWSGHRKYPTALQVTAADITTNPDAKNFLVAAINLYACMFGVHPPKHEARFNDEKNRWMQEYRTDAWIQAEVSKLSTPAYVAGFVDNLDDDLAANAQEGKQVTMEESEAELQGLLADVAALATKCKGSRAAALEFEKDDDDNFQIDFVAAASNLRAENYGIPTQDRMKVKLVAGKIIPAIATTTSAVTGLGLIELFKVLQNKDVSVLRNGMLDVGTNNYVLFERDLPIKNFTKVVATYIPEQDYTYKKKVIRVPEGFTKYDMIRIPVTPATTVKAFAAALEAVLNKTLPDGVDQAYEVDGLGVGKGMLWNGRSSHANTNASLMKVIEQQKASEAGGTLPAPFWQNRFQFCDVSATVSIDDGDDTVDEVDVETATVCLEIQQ

[3] = biological target: AMP-activated protein kinase, AMPK (Homo sapiens) (UniProt P54646+O43741+P54619+Q9UGJ0+Q9Y478+Q13131+Q9UGI9); experiment: AMP-dependent Kinase enzyme assay. An in vitro enzyme assay that detects ADP turnover that is directly proportional to AMPK activity. This uses naive AMPK that is activated during the assay with MK-8722; type: functional; conditions: 30 µM
[4] = biological target: Sialic acid-binding Ig-like lectin 9 (Homo sapiens) (UniProt Q9Y336); experiment: Hs-Siglec9 ALPHAscreen SOP 20170721; conditions: 10 µM
Trypanosoma cruzi = experiment: Trypanosoma cruzi phosphomannomutase and mannose-1-phosphate guanylyltransferase assay; type: functional; conditions: 10 µM
[5] = biological target: T2, Arginase-2, mitochondrial (Homo sapiens) (UniProt P78540); experiment: in vitro enzyme assay to detect the production of urea directly proportional to the activity of Arginase II; type: functional; conditions: 33.3 µM; also: in the data most compounds retested in dose-response had high values
T2 sequence (whole entry): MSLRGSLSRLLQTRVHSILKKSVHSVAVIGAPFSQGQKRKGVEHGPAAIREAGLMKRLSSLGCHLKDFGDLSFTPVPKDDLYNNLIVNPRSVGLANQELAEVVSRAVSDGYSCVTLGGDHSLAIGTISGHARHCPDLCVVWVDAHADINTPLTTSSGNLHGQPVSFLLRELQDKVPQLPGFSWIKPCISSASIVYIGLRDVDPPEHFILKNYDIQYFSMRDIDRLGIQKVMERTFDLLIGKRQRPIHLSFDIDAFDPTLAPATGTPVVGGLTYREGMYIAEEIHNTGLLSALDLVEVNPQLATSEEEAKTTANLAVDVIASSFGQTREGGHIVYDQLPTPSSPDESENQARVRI

[6] = biological target: T3, Proteasome subunit beta (Trypanosoma cruzi) (UniProt O96673); experiment: Trypanosoma cruzi proteasome chymotrypsin-like activity (TcProtChymo) assay.; also: in the data most compounds retested in dose-response had high values; type: functional; conditions: 9.37 µM
T3 sequence (whole entry): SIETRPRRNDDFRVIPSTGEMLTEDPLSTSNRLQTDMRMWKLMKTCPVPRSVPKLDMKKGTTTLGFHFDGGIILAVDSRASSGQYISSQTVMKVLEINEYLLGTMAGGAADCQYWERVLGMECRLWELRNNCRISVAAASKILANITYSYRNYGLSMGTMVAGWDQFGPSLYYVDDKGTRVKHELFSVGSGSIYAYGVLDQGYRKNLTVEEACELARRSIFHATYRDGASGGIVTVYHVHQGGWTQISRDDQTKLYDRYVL

Homo sapiens = species: Homo sapiens; experiment: To identify inhibition of the IFN signalling (Jak-Stat) pathway via expression of an eGFP reporter gene under the control of an IFN-stimulated response element (ISRE) containing MxA promoter.; type: functional; conditions: 30 µM
[7] = biological target: T4, Tyrosyl-tRNA synthetase, putative (Trypanosoma cruzi (strain CL Brener)) (UniProt Q4DSP6); experiment: Trypanosoma cruzi tyrosyl tRNA synthetase (TcYRS) _High Tyrosine SOP; type: functional; conditions: 30 µM; also: in the data most compounds retested in dose-response had high values
T4 sequence (whole entry): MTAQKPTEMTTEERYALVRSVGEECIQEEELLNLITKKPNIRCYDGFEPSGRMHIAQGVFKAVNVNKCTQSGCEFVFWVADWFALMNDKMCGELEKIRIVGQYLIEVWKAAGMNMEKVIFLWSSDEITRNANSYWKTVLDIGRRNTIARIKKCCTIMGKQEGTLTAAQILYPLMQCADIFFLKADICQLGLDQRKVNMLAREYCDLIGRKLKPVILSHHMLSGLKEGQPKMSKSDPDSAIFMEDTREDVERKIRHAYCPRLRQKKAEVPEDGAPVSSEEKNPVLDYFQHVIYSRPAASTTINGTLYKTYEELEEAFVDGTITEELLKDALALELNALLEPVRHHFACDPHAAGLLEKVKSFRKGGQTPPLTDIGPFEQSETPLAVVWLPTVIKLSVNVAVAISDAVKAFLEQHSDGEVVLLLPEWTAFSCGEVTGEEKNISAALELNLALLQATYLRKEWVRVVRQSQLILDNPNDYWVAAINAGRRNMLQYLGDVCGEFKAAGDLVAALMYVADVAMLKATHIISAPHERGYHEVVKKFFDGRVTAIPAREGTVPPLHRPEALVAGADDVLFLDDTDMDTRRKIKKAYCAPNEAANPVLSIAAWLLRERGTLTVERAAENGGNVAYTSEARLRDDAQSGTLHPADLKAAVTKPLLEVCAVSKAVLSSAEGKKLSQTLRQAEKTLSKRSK

[8] = biological target: T4, Tyrosyl-tRNA synthetase, putative (Trypanosoma cruzi (strain CL Brener)); experiment: Trypanosoma cruzi tyrosyl tRNA synthetase (TcYRS) SOP; type: functional; conditions: 30 µM
[9] = biological target: Chromo domain-containing protein 1 (Saccharomyces cerevisiae (strain ATCC 204508 / S288c) (Baker's yeast)) (UniProt P32657); experiment: ScCHD-1 Enzyme Inhibition Assay; type: functional; conditions: 30 µM; also: in the data most compounds retested in dose-response had high values
Chain of Chromo domain-containing protein 1 (Saccharomyces cerevisiae (strain ATCC 204508 / S288c) (Baker's yeast)) (P32657 whole entry, the tested form may be a part): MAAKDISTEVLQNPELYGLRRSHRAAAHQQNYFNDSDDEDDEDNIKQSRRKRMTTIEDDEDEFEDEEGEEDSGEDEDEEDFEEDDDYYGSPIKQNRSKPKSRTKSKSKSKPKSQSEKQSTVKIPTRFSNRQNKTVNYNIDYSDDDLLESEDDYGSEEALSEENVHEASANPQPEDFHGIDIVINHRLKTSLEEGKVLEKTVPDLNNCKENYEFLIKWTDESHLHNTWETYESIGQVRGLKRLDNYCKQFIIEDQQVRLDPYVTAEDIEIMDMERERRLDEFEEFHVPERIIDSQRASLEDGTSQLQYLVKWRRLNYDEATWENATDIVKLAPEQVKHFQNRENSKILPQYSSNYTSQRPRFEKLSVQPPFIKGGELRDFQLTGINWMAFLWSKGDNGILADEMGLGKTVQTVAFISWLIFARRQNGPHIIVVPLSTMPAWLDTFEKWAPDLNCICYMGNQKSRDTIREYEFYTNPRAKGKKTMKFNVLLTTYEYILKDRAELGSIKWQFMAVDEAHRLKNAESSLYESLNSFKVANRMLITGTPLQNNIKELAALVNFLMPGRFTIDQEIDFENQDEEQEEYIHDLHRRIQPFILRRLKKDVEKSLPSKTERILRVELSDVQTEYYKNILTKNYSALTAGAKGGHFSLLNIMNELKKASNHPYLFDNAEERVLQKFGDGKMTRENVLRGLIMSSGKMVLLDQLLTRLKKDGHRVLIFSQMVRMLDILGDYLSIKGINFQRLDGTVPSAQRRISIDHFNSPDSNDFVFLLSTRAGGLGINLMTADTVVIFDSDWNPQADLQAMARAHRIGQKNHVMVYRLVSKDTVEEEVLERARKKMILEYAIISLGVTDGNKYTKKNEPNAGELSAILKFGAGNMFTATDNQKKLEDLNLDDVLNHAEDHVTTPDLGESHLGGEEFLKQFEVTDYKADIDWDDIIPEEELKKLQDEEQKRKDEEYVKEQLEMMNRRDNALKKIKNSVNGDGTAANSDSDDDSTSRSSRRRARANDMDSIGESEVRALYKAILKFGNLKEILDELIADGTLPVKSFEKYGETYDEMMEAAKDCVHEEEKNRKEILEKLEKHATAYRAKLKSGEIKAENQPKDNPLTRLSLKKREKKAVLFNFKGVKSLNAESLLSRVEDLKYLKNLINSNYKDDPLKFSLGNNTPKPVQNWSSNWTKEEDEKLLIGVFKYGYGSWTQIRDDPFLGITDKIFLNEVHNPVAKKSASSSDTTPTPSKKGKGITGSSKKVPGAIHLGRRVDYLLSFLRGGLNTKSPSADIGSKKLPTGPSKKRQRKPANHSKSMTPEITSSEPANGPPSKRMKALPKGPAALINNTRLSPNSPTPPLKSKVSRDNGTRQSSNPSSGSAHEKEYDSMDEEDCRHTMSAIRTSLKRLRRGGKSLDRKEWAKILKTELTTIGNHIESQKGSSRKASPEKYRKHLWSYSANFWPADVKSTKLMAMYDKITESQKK

Chain of Protein translocase subunit SecA (Escherichia coli (strain K12)) (P10408 whole entry): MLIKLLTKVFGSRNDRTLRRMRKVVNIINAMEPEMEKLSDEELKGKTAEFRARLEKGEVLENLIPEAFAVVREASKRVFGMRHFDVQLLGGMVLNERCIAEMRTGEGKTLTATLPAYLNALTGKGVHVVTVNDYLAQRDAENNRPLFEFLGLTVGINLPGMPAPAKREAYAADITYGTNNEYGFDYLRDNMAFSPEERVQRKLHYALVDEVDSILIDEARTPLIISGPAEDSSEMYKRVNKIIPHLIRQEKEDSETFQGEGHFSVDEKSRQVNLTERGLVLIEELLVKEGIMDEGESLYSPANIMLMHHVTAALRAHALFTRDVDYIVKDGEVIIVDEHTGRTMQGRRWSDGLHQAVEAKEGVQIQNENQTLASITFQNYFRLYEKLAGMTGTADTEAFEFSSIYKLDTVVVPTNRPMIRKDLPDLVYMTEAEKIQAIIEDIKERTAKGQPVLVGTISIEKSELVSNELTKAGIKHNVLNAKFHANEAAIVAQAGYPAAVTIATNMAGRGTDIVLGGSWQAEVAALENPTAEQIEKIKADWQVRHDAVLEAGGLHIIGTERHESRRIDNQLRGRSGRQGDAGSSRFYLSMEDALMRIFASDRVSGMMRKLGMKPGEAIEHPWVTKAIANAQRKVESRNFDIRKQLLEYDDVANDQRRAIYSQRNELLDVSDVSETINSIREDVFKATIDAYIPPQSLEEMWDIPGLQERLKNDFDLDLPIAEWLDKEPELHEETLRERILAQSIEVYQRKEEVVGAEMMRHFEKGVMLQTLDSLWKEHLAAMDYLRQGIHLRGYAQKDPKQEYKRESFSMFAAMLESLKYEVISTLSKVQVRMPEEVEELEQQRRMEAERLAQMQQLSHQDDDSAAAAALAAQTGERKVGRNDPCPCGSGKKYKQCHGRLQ
Chain of Sialic acid-binding Ig-like lectin 9 (Homo sapiens) (Q9Y336 whole entry): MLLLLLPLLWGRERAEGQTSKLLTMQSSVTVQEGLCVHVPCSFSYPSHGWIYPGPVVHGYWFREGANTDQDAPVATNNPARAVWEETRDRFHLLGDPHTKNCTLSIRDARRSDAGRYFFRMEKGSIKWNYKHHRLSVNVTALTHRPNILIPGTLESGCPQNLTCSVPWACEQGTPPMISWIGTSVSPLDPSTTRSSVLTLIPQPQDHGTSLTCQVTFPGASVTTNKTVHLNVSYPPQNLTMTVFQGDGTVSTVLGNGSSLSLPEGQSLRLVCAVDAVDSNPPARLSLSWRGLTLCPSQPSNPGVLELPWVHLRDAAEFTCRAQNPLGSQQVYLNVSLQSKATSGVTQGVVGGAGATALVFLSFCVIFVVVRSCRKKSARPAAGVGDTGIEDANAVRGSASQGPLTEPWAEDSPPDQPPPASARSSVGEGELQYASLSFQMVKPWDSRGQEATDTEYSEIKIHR

O=C(NC1(c2cccc(F)c2)CCOCC1)c1ccccn1
Percent Effect [1]: -5.05%
Percent Effect [2]: 2.6%
Percent Effect [3]: -0.416%
Percent Effect [4]: 0.357%
Percent Effect (Trypanosoma cruzi): -4.03%
Percent Effect [5]: 2.76%
Percent Effect [6]: 0.499%
Percent Effect (Homo sapiens): 14.4%
Percent Effect [7]: -6.45%
Percent Effect [8]: -6.17%
Percent Effect [9]: 2.74%

Cc1nc(C)n(C2CCCN(C(=O)c3ccc(N(C)C)nn3)C2)n1 (stereo not given)
Percent Effect [1]: -1.66%
Percent Effect [2]: -5.2%
Percent Effect [3]: 4.94%
Percent Effect [4]: -6.86%
Percent Effect (Trypanosoma cruzi): 7.35%
Percent Effect [5]: -0.632%
Percent Effect [6]: 6.06%
Percent Effect (Homo sapiens): -42.5%
Percent Effect [7]: 2.86%
Percent Effect [8]: 0%
Percent Effect [9]: -16.9%

Cc1ccsc1CN(CCN(C)C)Cc1ccccn1
Percent Effect [1]: -5.5%
Percent Effect [2]: 4.17%
Percent Effect [3]: -16.2%
Percent Effect [4]: 21.2%
Percent Effect (Trypanosoma cruzi): 5.15%
Percent Effect [5]: 18.5%
Percent Effect [6]: 11.1%
Percent Effect (Homo sapiens): -4.45%
Percent Effect [7]: 7.37%
Percent Effect [8]: 15.4%
Percent Effect [9]: -9.23%

CN(Cc1ccco1)[C@@H]1CN(C(=O)c2ccnnc2)C[C@@H]2CCCO[C@@H]21
Percent Effect [1]: -2.86%
Percent Effect [2]: 2.74%
Percent Effect [3]: -3.12%
Percent Effect [4]: 2.33%
Percent Effect (Trypanosoma cruzi): 4.76%
Percent Effect [5]: 2.4%
Percent Effect [6]: 0.77%
Percent Effect (Homo sapiens): -17.3%
Percent Effect [7]: 2.08%
Percent Effect [8]: 8.64%
Percent Effect [9]: 1.23%

CC(C)c1noc(CCCC(=O)N2CCN(Cc3ccncc3)CC2)n1
Percent Effect [1]: -2.42%
Percent Effect [2]: 22.8%
Percent Effect [3]: -9.61%
Percent Effect [4]: -9.55%
Percent Effect (Trypanosoma cruzi): 3.87%
Percent Effect [5]: -6.84%
Percent Effect [6]: 12.2%
Percent Effect (Homo sapiens): 11.6%
Percent Effect [7]: 5.42%
Percent Effect [8]: 21.5%
Percent Effect [9]: -6.65%

Cc1cc(CN2CCC(CNC(=O)c3nccc4ccccc34)C2)[nH]n1 (stereo not given)
Percent Effect [1]: 1.25%
Percent Effect [2]: 10.8%
Percent Effect [3]: -15.5%
Percent Effect [4]: 7.44%
Percent Effect (Trypanosoma cruzi): 4.2%
Percent Effect [5]: 15.6%
Percent Effect [6]: 12.3%
Percent Effect (Homo sapiens): 26.4%
Percent Effect [7]: 11.8%
Percent Effect [8]: 25.9%
Percent Effect [9]: -2.74%

CC(C)c1noc(C(C)N2CCN(Cc3ccco3)CC2)n1 (stereo not given)
Percent Effect [1]: -1.82%
Percent Effect [2]: -7.89%
Percent Effect [3]: -0.515%
Percent Effect [4]: 3.05%
Percent Effect (Trypanosoma cruzi): 7.19%
Percent Effect [5]: -3.24%
Percent Effect [6]: 2.45%
Percent Effect (Homo sapiens): -1.85%
Percent Effect [7]: 1.48%
Percent Effect [8]: 1.24%
Percent Effect [9]: 0.33%

CN(CC1CCCO1)C1CCN(CCc2ccccn2)CC1 (stereo not given)
Percent Effect [1]: -1.45%
Percent Effect [2]: 0%
Percent Effect [3]: -5.1%
Percent Effect [4]: 7.51%
Percent Effect (Trypanosoma cruzi): -1.95%
Percent Effect [5]: 0.924%
Percent Effect [6]: -0.898%
Percent Effect (Homo sapiens): 7.31%
Percent Effect [7]: 3.96%
Percent Effect [8]: 1.22%
Percent Effect [9]: 8.88%

CC(=O)c1ccc(OCC(=O)NC(C)CCc2ccco2)cc1 (stereo not given)
Percent Effect [1]: -0.558%
Percent Effect [2]: 5.41%
Percent Effect [3]: 7.91%
Percent Effect [4]: -3.5%
Percent Effect (Trypanosoma cruzi): -7.34%
Percent Effect [5]: 1.91%
Percent Effect [6]: 19.8%
Percent Effect (Homo sapiens): 6.38%
Percent Effect [7]: 3.7%
Percent Effect [8]: 2.44%
Percent Effect [9]: -1.85%

CCN1CCN(C2CCN(Cc3nc(-c4ccoc4)no3)CC2)C1=O
Percent Effect [1]: -8.04%
Percent Effect [2]: 2.6%
Percent Effect [3]: 7.03%
Percent Effect [4]: -5.89%
Percent Effect (Trypanosoma cruzi): -5.24%
Percent Effect [5]: 1.07%
Percent Effect [6]: 0.676%
Percent Effect (Homo sapiens): 23.7%
Percent Effect [7]: 1.94%
Percent Effect [8]: 0%
Percent Effect [9]: -2.83%
